# From PubChem BioAssay (NCI)
# Values joined by “and” are separate entries in the source; they are usually repeats but may differ in a detail not shown here. Equal values may be shown once. This is part of a sample that, as a whole, favours compounds with a hit. Of some 79,000 tested, about 15% had one in any assay. Some structures have more than one record in an assay (separate samples or runs), and their calls can disagree. Active and inactive are the calls of the source. Rule as the data show it: active = growth inhibition above about 70%; inactive = the rest.
# Assay: NCI Yeast Anticancer Drug Screen. Data for the mlh1 rad18 strain (AID 175)
# Settings: S. cerevisiae mlh1 rad18 strain growth inhibition, stronger effect = higher value
# Procedure: Growth inhibition of yeast strains with defined genetic alterations is measured as a screen for potential anti-cancer activity. Selected strains with alterations in DNA damage repair or cell cycle control were exposed to compounds and growth inhibition was measured relative to vehicle treated controls. The strain used in this assay is mlh1 rad18
# [1] = at 5.0 µM (retest, dose inferred, filed as 0.5)
# [2] = at 50.0 µM (retest, dose inferred, filed as 5.0)
Structure (SMILES),growth inhibition [1],growth inhibition [2],growth inhibition (at 50.0 µM)
N/C(=N/N=C/c1cc(Br)cc(Br)c1O)NO,16% (inactive),99% (active),98.7% (active)
CCCCOCn1c(=O)[nH]c(=O)c2cc(Br)ccc21,28% (inactive),32% (inactive),26.9% (inactive)
O=C1C=C(Cl)C(=O)N1c1cccc(Cl)c1,0% (inactive),95% (active),99.5% (active)
COc1cc2cc3c4cc(OC)c(OC)cc4cc[n+]3c(C)c2cc1OC,55% (inactive),80% (active),-76.2% (inactive)
CCCCC(CC)C(=O)[O][Sn]([CH2]CCC)([CH2]CCC)[O]C(=O)C(CC)CCCC (configuration not stated),58% (inactive),98% (active),88.8% (active)
C[C](C)(C)[Ge]([O][Ge]([c]1ccccc1)[c]1ccccc1)([O][Ge]([c]1ccccc1)[c]1ccccc1)[C](C)(C)C,48% (inactive),90% (active),75.9% (active)
CCOC(=N)c1ccc(O)c(OC)c1,-1% (inactive),-3% (inactive),17.4% (inactive)
COC(=O)CC1CCc2c(ccc3ccccc23)C1(C)C(=O)OC (configuration not stated),-3% (inactive),54% (inactive),27.6% (inactive)
Nc1n[n+]([O-])c2ccc(Cl)cc2[n+]1[O-],50% (inactive),97% (active),94.7% (active)
Cc1ccc(N=Nc2ccc(O)c(=O)cc2)cc1,9% (inactive),90% (active),-6.6% (inactive) and 86.5% (active)
CCCCc1nnc(NS(=O)(=O)c2ccc(C)cc2)s1,77% (active),99% (active),59.1% (inactive)
COc1cccc2c1C(=O)c1c(O)c3c(c(O)c1C2=O)C[C@@](O)(C(C)=O)C[C@@H]3OC1CC(OC(C)=O)C(OC(C)=O)C(C)O1 (some centres not stated),23% (inactive),62% (inactive),82.7% (active)
O=C(CC(=O)n1nc(-c2ccccc2)c(N=Nc2ccc(Cl)cc2)c1-c1ccccc1)Nc1cccc(Cl)c1,-5% (inactive),17% (inactive),57.1% (inactive)
CCOC(=O)C(C(=O)OCC)=P(c1ccccc1)(c1ccccc1)c1ccccc1,0% (inactive),26% (inactive),21.1% (inactive)
